The source of these data is PubChem BioAssay AID593 (National Center for Advancing Translational Sciences (NCATS), 2007).

Among all 59,000 compounds or so, about 540 (0.92%) were called active. Roughly 33% stayed inconclusive and do not appear here. This is one part of a sample in which actives are shown more often than they occur. Rule as the data show it: active = max fluorescein-equivalent concentration above about 10 nM; inconclusive = between about 1.1 nM and that limit; inactive = weaker than that.

A short description of the assay: qHTS Assay for Spectroscopic Profiling in Fluorescein Spectral Region. Particulars: Compound autofluorescence, 480/540 nm; max fluorescein-equivalent concentration: active compounds read high; outcome: fluorescein-equivalent. An excerpt:
NIH Molecular Libraries Screening Centers Network [MLSCN]
NIH Chemical Genomics Center [NCGC]
Occasionally, the artifactual effect may originate from the compound's own spectral or other biophysical properties which generally tend to track its assay concentration. Pre-screening/profiling the library with respect to the compounds' spectral properties should help one exclude false positives early on. While the most informative fluorescent profiling data set is obtained by performing a full excitation and emission scan of each well by using a monochromator-based plate reader, such an approach is practical only on a very limited scale as scanning each well requires long time. An alternative approach, applied here, is to perform plate reader scans using selected excitation and emission wavelength pairs to generate a multidimensional relational database that correlates compound concentration and the respective relative fluorescence intensity at a given wavelength set. A standard curve of fluorescein present on each plate as six-point concentration series, was used to compute a normalized fluorescence response, termed dye-equivalent concentration, for each compound at each concentration.
NCGC Assay Protocol Summary:
100 mM Tris buffer, pH 8.0
The wells in columns 1 through 4 of a Kalypsys polypropylene 1536-well compound plate were filled with standard solutions of fluorophore corresponding to the spectral region of interest. Solutions of Fluorescein were placed in the following wells: Q1, R1: 3 mM, Q2, R2: 300 uM, Q3, R3: 30 uM, Q4, R4: zero (DMSO), S1, T1: 3 uM, S2, T2: 900 nM, S3, T3: 300 nM, S4, T4: zero (DMSO).
Six uL of buffer were dispensed to 1536-well Greiner black plates. Compounds and dye standards (23 nL) were transferred via Kalypsys PinTool. The plates were incubated for 15 min at room temperature, and then read on ViewLux (Perkin-Elmer) High-throughput CCD imager using 480 nm and 540 nm excitation and emission filter set.
Keywords: NIH Roadmap, MLSCN, MLI, MLSMR, qHTS, NCGC, Fluorescein, Fluorescent Profiling.
A general note: In qHTS, concentration-response curves come from the screen itself.
In the case of `COCCn1c(=O)c(CCc2ccccc2)nc2cncnc21`, the max fluorescein-equivalent concentration result was “inactive”.

In the case of `COc1ccccc1NC(=O)CSc1nc2sc(C)c(C)c2c(=O)n1Cc1ccco1`, the max fluorescein-equivalent concentration result is “inactive”.

For the compound `COCCn1c(=O)c(CCc2ccccc2)nc2cnc(N3CCNCC3)nc21`, the max fluorescein-equivalent concentration entry is “inactive”.

As for `Cc1ccc2nc(NCCCNC(=O)c3cnccn3)c(C#N)cc2c1`, the max fluorescein-equivalent concentration entry was “inactive”.

In the case of `CC(C)CC(=O)N=C1SC2CS(=O)(=O)CC2N1CCc1ccccc1` (stereo not given), the max fluorescein-equivalent concentration entry was “inactive”.

In the case of `c1ccc2sc(SCCSc3nc4ccccc4s3)nc2c1`, the max fluorescein-equivalent concentration entry was “inactive”.

Regarding `COc1ccc(C2C3=C(CC(C)(C)CC3=O)Oc3ncn4nc(-c5cccnc5)nc4c32)cc1OC` (stereo not given), the max fluorescein-equivalent concentration result is “inactive”.

`Cc1cc(C)c2cc(CN(Cc3cccs3)Cc3nnnn3CC3CCCO3)c(=O)[nH]c2c1` (stereo not given): the max fluorescein-equivalent concentration entry is “inactive”.

Turning to `O=S(=O)(c1cccs1)N1CCN(Cc2ccccc2)CC1`, the max fluorescein-equivalent concentration entry is “inactive”.

On to `COC(=O)C1=C(C)OC(N)=C(C#N)C1c1cc(OC)ccc1OC` (stereo not given), for which the max fluorescein-equivalent concentration entry was “inactive”.

Regarding `O=S(=O)(Nc1ccc2nc(-c3ccco3)[nH]c2c1)c1ccccc1`, the max fluorescein-equivalent concentration entry is “inactive”.

On to `COCCn1c(=O)c(-c2cccc(F)c2)nc2cncnc21`, for which the max fluorescein-equivalent concentration entry was “inactive”.

For `CC[N+](C)(CC)CCC[n+]1c(-c2ccccc2)c2cc(N)ccc2c2ccc(N)cc21`, the max fluorescein-equivalent concentration was 18 nM (active).

As to `O=C(c1ccco1)N1CCC2(CC1)CCN(c1ncccn1)CC2`, the max fluorescein-equivalent concentration entry is “inactive”.

As to `COc1ccc(C(c2nnnn2Cc2cccs2)N2CCN(c3ccccc3)CC2)cc1OC` (stereo not given), the max fluorescein-equivalent concentration result is “inactive”.

On to `CCOCC(=O)Nc1cc(OC)c(Cl)cc1OC`, for which the max fluorescein-equivalent concentration result was “inactive”.

Take `Cc1cccn2c(=O)c3cc(C(=O)N4COCC4(C)C)n(C)c3nc12`: the max fluorescein-equivalent concentration entry is “inactive”.

Take `Clc1ccc(C(c2ccc(Cl)cc2)n2cc[n+](C[C@@H](OCc3ccc(Cl)cc3Cl)c3ccc(Cl)cc3Cl)c2)cc1`: the max fluorescein-equivalent concentration entry was “inactive”.

With `CCCCC(=O)Nc1ccc(C(=O)NCCCn2ccnc2)cc1`, the max fluorescein-equivalent concentration entry was “inactive”.

On to `CCOc1ccc(N=NS(=O)(=O)O)cc1`, for which the max fluorescein-equivalent concentration entry is “inactive”.

Consider `CCCn1c(O)c(CN2CCCC(C)C2)c(C)c(C#N)c1=O` (stereo not given), for which the max fluorescein-equivalent concentration is 65 nM (active).

For the compound `CC(=O)/C(=N\N=C(N)N)c1ccccc1`, the max fluorescein-equivalent concentration entry is “inactive”.

`C[C@]1(O)CC[C@H]2[C@H]3CC=C4N5CCN=C5CC[C@@]4(C)[C@H]3CC[C@@]21C`: the max fluorescein-equivalent concentration entry is “inactive”.

With `COCCn1nnnc1C(c1ccccc1Cl)N1CCN(c2ccccc2OC)CC1` (stereo not given), the max fluorescein-equivalent concentration result is “inactive”.

Regarding `O=C(NCCc1ccco1)c1nn(Cc2ccccc2)c(=O)c2ccccc12`, the max fluorescein-equivalent concentration result is “inactive”.

As to `O=C(c1ccc([N+](=O)[O-])cc1)[C@@H](Br)[C@@H](Br)c1ccnc2ccccc12`, the max fluorescein-equivalent concentration result was “inactive”.

Turning to `C=C(C)Cn1c(SCC(=O)NCc2ccco2)nc2sc3c(c2c1=O)CCC3`, the max fluorescein-equivalent concentration entry was “inactive”.

As to `COC(=O)c1ccc2c(=O)n(CC3CCCO3)c(=S)[nH]c2c1` (stereo not given), the max fluorescein-equivalent concentration entry is “inactive”.

As for `C[C@@H]1CC[C@H]2[C@H](C)[C@H]3[C@H](C[C@H]4[C@@H]5CC=C6C[C@@H](O)CC[C@@]6(C)[C@@H]5C[C@@H](O)[C@]34C)N2C1`, the max fluorescein-equivalent concentration result is “inactive”.

Turning to `CC(C)N(C(=O)COC(=O)c1ccccc1C(=O)N1CCN(c2ccc(F)cc2)CC1)C(C)C`, the max fluorescein-equivalent concentration result was “inactive”.

Regarding `CCOc1ccc2cc(C#N)c(SCC(=O)OC)nc2c1`, the max fluorescein-equivalent concentration entry was “inactive”.

Consider `COc1cccc(Nc2ncc3ncc(=O)n(C4CC4)c3n2)c1`, for which the max fluorescein-equivalent concentration result is “inactive”.

On to `Nc1ccc2c3c(cccc13)C(=O)NC2=O`, for which the max fluorescein-equivalent concentration was 2000 nM (active).

As to `CCOc1ccc2[nH]c(=O)c(CN(CCCO)C(C)=O)cc2c1`, the max fluorescein-equivalent concentration result was “inactive”.

As for `CC(C)c1ccc(-c2nn[nH]n2)cc1`, the max fluorescein-equivalent concentration entry is “inactive”.

Consider `COc1ccc(N2CCN(C(=O)CSc3nc4cc(OC)c(OC)cc4cc3C#N)CC2)cc1`, for which the max fluorescein-equivalent concentration entry is “inactive”.

For the compound `CN1CCN(Cc2nc3c(c(=O)n(C)c(=O)n3C)n2Cc2cccc3ccccc23)CC1`, the max fluorescein-equivalent concentration result was “inactive”.

As to `CCN(CC)c1ccc2oc(=O)c(C)nc2c1`, the max fluorescein-equivalent concentration is 140 nM (active).

Regarding `COc1cccc(Cn2c(=O)c(C)nc3cnc(Oc4ccccc4)nc32)c1`, the max fluorescein-equivalent concentration entry is “inactive”.

For `Cc1cc(C)c2[nH]c(=O)c(C(c3nnnn3Cc3ccc4c(c3)OCO4)N3CCCC3)cc2c1` (stereo not given), the max fluorescein-equivalent concentration result is “inactive”.

Turning to `Cc1ccc(SCCN2C(=O)NC(C)(C)C2=O)cc1`, the max fluorescein-equivalent concentration result was “inactive”.

For the compound `O=C(c1cnccn1)N1CCC2(CCN(Cc3cc(C(F)(F)F)cc(C(F)(F)F)c3)CC2)CC1`, the max fluorescein-equivalent concentration entry was “inactive”.

Turning to `CCCN1CC=C2C(C#N)=C(N)C(C#N)(C#N)C(c3cc(OC)ccc3OC)C2C1` (stereo not given), the max fluorescein-equivalent concentration is 10 nM (active).

Turning to `O=S(=O)(NCCOc1cccc2cccnc12)c1ccc(F)cc1`, the max fluorescein-equivalent concentration entry was “inactive”.

Consider `COc1ccc2nc(NC3=NCN(CC4CCCO4)CN3)nc(C)c2c1` (stereo not given), for which the max fluorescein-equivalent concentration entry is “inactive”.

Take `CCOC(=O)c1cc2sccc2n1Cc1ccc(C#N)cc1`: the max fluorescein-equivalent concentration entry is “inactive”.

As to `CC[C@H](c1ccccc1)c1cc(C(C)(C)C)cc(C(C)(C)C)c1O`, the max fluorescein-equivalent concentration result is “inactive”.

For `Cc1ccc(C(=O)CSc2nc3ccccc3c(=O)n2N)o1`, the max fluorescein-equivalent concentration result is “inactive”.

Turning to `O=C(O)C1CC=C(Cl)CC1C(=O)NCc1ccccc1` (stereo not given), the max fluorescein-equivalent concentration entry was “inactive”.

On to `CSCCC(Nc1nc2ccccc2s1)C(=O)O` (stereo not given), for which the max fluorescein-equivalent concentration result was “inactive”.

For `COc1cccc(-c2cc(NCCc3c[nH]c4ccc(OC)cc34)ncn2)c1`, the max fluorescein-equivalent concentration entry is “inactive”.

Turning to `O=C(O)[C@H](CCc1ccccn1)c1ccccc1`, the max fluorescein-equivalent concentration result is “inactive”.

Take `CCc1ccc(CCC(=O)Nc2ccc(S(N)(=O)=O)cc2)o1`: the max fluorescein-equivalent concentration entry is “inactive”.

Take `Cc1cc2c(=O)n(C)c(SCC(=O)c3cc4ccccc4o3)nc2s1`: the max fluorescein-equivalent concentration is 13 nM (active).

With `O=c1c(-c2ccc(F)cc2)nc2cnc(N3CCNCC3)nc2n1Cc1cccs1`, the max fluorescein-equivalent concentration result was “inactive”.
